Measured values from PubChem BioAssay (NCATS).
Inconclusive results are not listed. The source made the active and inactive calls. The call rests on the fitted dose curve; in most records, active means well fitted curve in the direction sought with a large enough effect; inconclusive means small, poorly fitted or top-dose-only effect, or another doubt; inactive means no such curve, though single readings can be large; an effect the other way counts as inactive or inconclusive.

Tested on: Zika virus NS2B-NS3 protease
Assay: Primary screen GU AMC qHTS for Zika virus inhibitors (AID 1347154); further: nearly all actives have a fitted effect of over 70% in size; further: potency means the concentration at half of the fitted maximal effect;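 on activity change, negative = inhibition: 0% = no-inhibitor control and -100% = no-enzyme control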
Settings: Zika NS2B-NS3 unlinked protease, AMC fluorogenic substrate; series mostly up to 54.1 µM; activity change, negative = inhibition: at the top concentration
Procedure, shortened: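 Fluorogenic AMC-substrate cleavage by noncovalent NS2B-NS3 protease complex (25 nM, pH 8.0 Tris buffer with Tween 20) followed for 15 minutes at room temperature (~20% conversion). Percent inhibition from ex340/em450 signal change, fitted by 4-parameter Hill equation.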

SMILES | activity change, negative = inhibition | Potency
O=C(NC1CCOCC1)c1ccc(-c2cc(-c3cn[nH]c3-c3ccccn3)ccn2)cc1 | 18.5% (inactive) | 
NC(=O)c1cnc(-c2ccc(C3(N)CCC3)cc2)c(-c2ccccc2)c1 | 4.3% (inactive) | 
Cc1nc(N)sc1-c1ccnc(Nc2ccc(N3CCOCC3)cc2)n1 | 8.84% (inactive) | 
CC(=O)Nc1ccc([C@H](C)C(=O)Nc2ncc(C(C)C)s2)cc1 | 1.07% (inactive) | 
CN1CCN(CCOc2cc(OC3CCOCC3)c3c(Nc4c(Cl)ccc5c4OCO5)ncnc3c2)CC1 | 6.43% (inactive) | 
CC(C)[C@H](CO)Nc1nc(Nc2ccc(C(=O)O)c(Cl)c2)c2ncn(C(C)C)c2n1 |  | inactive
CO[C@H]1C=CO[C@@]2(C)Oc3c(C)c(O)c4c(O)c(c5c(c4c3C2=O)NC2(CCN(CC(C)C)CC2)N=5)=NC(=O)C(C)=CC=C[C@H](C)[C@H](O)[C@@H](C)[C@@H](O)[C@@H](C)[C@H](OC(C)=O)[C@H]1C | -5.35% (inactive) | 
CN(C)CCC(c1ccccc1)c1ccccn1 (centres undefined) | -7.44% (inactive) | 
Cn1c(N2CCCCS2(=O)=O)nc(C(=O)NCc2ccc(F)cc2)c(O)c1=O | -4.98% (inactive) | 
CN(C)C1CCN(C(=O)c2ccc(NC(=O)Nc3nc(N4CCOCC4)nc(N4CCOCC4)n3)cc2)CC1 | 13.7% (inactive) | 
COc1ccc2c(Oc3ccc(NC(=O)c4c(C)n(CC(C)(C)O)n(-c5ccccc5)c4=O)nc3)ccnc2c1 | -8.2% (inactive) | 
COc1ccc2c(Oc3ccc(NC(=O)c4c(C)n(CC(C)(C)O)n(-c5ccccc5)c4=O)cc3F)ccnc2c1 | -19.7% (inactive) | 
COc1cc(N2CCC(N3CCN(C)CC3)CC2)ccc1Nc1ncnc(Nc2ccccc2S(=O)(=O)C(C)C)n1 | 5.06% (inactive) | 
CCCNC(=O)NS(=O)(=O)c1ccc(Cl)cc1 | -4.32% (inactive) | 
CC(C)(C)NC(=O)Nc1cccc(Nc2ncc(F)c(NC(C)(C)CO)n2)c1 | 8.76% (inactive) | 
CC(=O)O[C@]1(C(C)=O)CC[C@H]2[C@@H]3C=C(Cl)C4=CC(=O)[C@@H]5C[C@@H]5[C@]4(C)[C@H]3CC[C@@]21C | -10.8% (inactive) | 
COc1cc2ncnc(-n3nc(-c4ccccn4)nc3N)c2cc1OC | 10.9% (inactive) | 
CC(=O)CCCCn1c(=O)c2c(ncn2C)n(C)c1=O | -1.95% (inactive) | 
O=C(NCc1ccccc1)c1csc(Nc2ccncn2)n1 | -2.53% (inactive) | 

SMILES | activity change, negative = inhibition | Potency
COc1ccc(Cc2ccc(NC(N)=O)cc2)cc1-c1cccc(Cl)c1 | -14.6% (inactive) | 
NC(=O)c1cccc2[nH]c(-c3ccc([C@H]4CCCN4)cc3F)nc12 |  | 24.1 µM (active)
Clc1ccc(Cn2c(CN3CCCC3)nc3ccccc32)cc1 | -12.9% (inactive) | 
COc1ccc(C2Sc3ccccc3N(CCN(C)C)C(=O)C2OC(C)=O)cc1 (centres undefined) |  | inactive
O=C(Nc1cccc(Br)c1)c1cccc(S(=O)(=O)N2CCCCCC2)c1 | -19.6% (inactive) | 
COCCOc1nc(-c2ccc(Cl)c(Cl)c2)n(-c2ccc(NC(=O)CCl)cc2)n1 | 0.0497% (inactive) | 
CCN1CCC[C@H]1CNC(=O)c1cc(S(N)(=O)=O)ccc1OC |  | inactive
CC(=O)N(C)C1(c2ccccc2)CCN(CCC[C@]2(c3ccc(Cl)c(Cl)c3)CCCN(C(=O)c3ccccc3)C2)CC1 | -5.02% (inactive) | 
CS(=O)(=O)N(Cc1ccco1)CC(O)Cn1c2ccccc2c2ccccc21 (centres undefined) | -4% (inactive) | 
COc1ccc(C2CC(c3ccccc3)=NN2c2ccc(S(N)(=O)=O)cc2)cc1 (centres undefined) | 981% (inactive) | 
COc1cc2c(cc1OC)CN(CCc1ccc(NC(=O)c3cc(OC)c(OC)cc3NC(=O)c3cnc4ccccc4c3)cc1)CC2 | -0.525% (inactive) | 
CCN(CC)CCNC(=O)c1ccc(N)cc1 |  | inactive
O=C(O)c1ccccc1C(=O)Nc1ccc(-c2ccccc2)cc1 | -3.21% (inactive) | 
COc1cc(N2CCC(N3CCN(C)CC3)CC2)ccc1Nc1ncc(Cl)c(Nc2ccccc2S(=O)(=O)C(C)C)n1 | -5.66% (inactive) | 
CNC1CCC(N(Cc2cccc(-c3ccncc3)c2)C(=O)c2sc3c(F)ccc(F)c3c2Cl)CC1 (centres undefined) | 3.22% (inactive) | 
NC(=O)c1cccc(-c2cc(Nc3ccc(OC(F)(F)F)cc3)ncn2)c1 | -7.13% (inactive) | 
CN[C@@H](C)C(=O)N[C@H]1CN(C(=O)CC(C)C)CC[C@H]2CC[C@@H](C(=O)NC(c3ccccc3)c3ccccc3)N2C1=O | 15% (inactive) | 
COc1ccccc1N1CCN(CCCNc2cc(=O)n(C)c(=O)n2C)CC1 |  | inactive

Tested on: Zika virus NS2B-NS3 protease (unlinked complex)
Assay: Primary screen GU Rhodamine qHTS for Zika virus inhibitors: Unlinked NS2B-NS3 protease assay (AID 1347159); further: on the % scale 0 is the no-effect control and ±100 the full control effect; nearly all actives have a fitted effect of over 60% in size
Settings: Recombinant ZIKV NS2B-NS3 protease, Rhodamine110 substrate fluorescence; series mostly up to 107 µM; activity change, negative = inhibition: at the top concentration
Procedure, shortened: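 Noncovalent NS2B hydrophilic domain–NS3 protease domain complex (25 nM) preincubated 15 min at room temperature with compounds (up to 114 microM) in 10 mM Tris-HCl pH 8.0, 0.01% Tween 20; 1.5 microM Rhodamine110 substrate added, fluorescence change over 15 min fitted to Hill equation.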

SMILES | activity change, negative = inhibition
O=C(NC1CCOCC1)c1ccc(-c2cc(-c3cn[nH]c3-c3ccccn3)ccn2)cc1 | -3.83% (inactive)
NC(=O)c1cnc(-c2ccc(C3(N)CCC3)cc2)c(-c2ccccc2)c1 | 47.5% (inactive)
Cc1nc(N)sc1-c1ccnc(Nc2ccc(N3CCOCC3)cc2)n1 | 12.8% (inactive)
CC(=O)Nc1ccc([C@H](C)C(=O)Nc2ncc(C(C)C)s2)cc1 | -3.21% (inactive)
CN1CCN(CCOc2cc(OC3CCOCC3)c3c(Nc4c(Cl)ccc5c4OCO5)ncnc3c2)CC1 | 42.1% (inactive)
CC(C)[C@H](CO)Nc1nc(Nc2ccc(C(=O)O)c(Cl)c2)c2ncn(C(C)C)c2n1 | 0% [at 57.1 µM] (inactive)
CO[C@H]1C=CO[C@@]2(C)Oc3c(C)c(O)c4c(O)c(c5c(c4c3C2=O)NC2(CCN(CC(C)C)CC2)N=5)=NC(=O)C(C)=CC=C[C@H](C)[C@H](O)[C@@H](C)[C@@H](O)[C@@H](C)[C@H](OC(C)=O)[C@H]1C | -26.4% (inactive)
CN(C)CCC(c1ccccc1)c1ccccn1 (centres undefined) | 17.4% (inactive)
Cn1c(N2CCCCS2(=O)=O)nc(C(=O)NCc2ccc(F)cc2)c(O)c1=O | 46.9% (inactive)
CN(C)C1CCN(C(=O)c2ccc(NC(=O)Nc3nc(N4CCOCC4)nc(N4CCOCC4)n3)cc2)CC1 | -11.1% [at 57.1 µM] (inactive)
COc1ccc2c(Oc3ccc(NC(=O)c4c(C)n(CC(C)(C)O)n(-c5ccccc5)c4=O)nc3)ccnc2c1 | 17.6% (inactive)
COc1ccc2c(Oc3ccc(NC(=O)c4c(C)n(CC(C)(C)O)n(-c5ccccc5)c4=O)cc3F)ccnc2c1 | 36.4% (inactive)
COc1cc(N2CCC(N3CCN(C)CC3)CC2)ccc1Nc1ncnc(Nc2ccccc2S(=O)(=O)C(C)C)n1 | 42.7% (inactive)
CCCNC(=O)NS(=O)(=O)c1ccc(Cl)cc1 | 10.6% (inactive)
CC(C)(C)NC(=O)Nc1cccc(Nc2ncc(F)c(NC(C)(C)CO)n2)c1 | -5.1% (inactive)
CC(=O)O[C@]1(C(C)=O)CC[C@H]2[C@@H]3C=C(Cl)C4=CC(=O)[C@@H]5C[C@@H]5[C@]4(C)[C@H]3CC[C@@]21C | -27% (inactive)
COc1cc2ncnc(-n3nc(-c4ccccn4)nc3N)c2cc1OC | 46% [at 57.1 µM] (inactive)
CC(=O)CCCCn1c(=O)c2c(ncn2C)n(C)c1=O | -1.4% (inactive)
O=C(NCc1ccccc1)c1csc(Nc2ccncn2)n1 | -27.1% (inactive)

SMILES | activity change, negative = inhibition
COc1ccc(Cc2ccc(NC(N)=O)cc2)cc1-c1cccc(Cl)c1 | 183% (inactive)
NC(=O)c1cccc2[nH]c(-c3ccc([C@H]4CCCN4)cc3F)nc12 | 8.82% (inactive)
Clc1ccc(Cn2c(CN3CCCC3)nc3ccccc32)cc1 | -16.4% [at 57.1 µM] (inactive)
COc1ccc(C2Sc3ccccc3N(CCN(C)C)C(=O)C2OC(C)=O)cc1 (centres undefined) | 8.71% [at 57.1 µM] (inactive)
O=C(Nc1cccc(Br)c1)c1cccc(S(=O)(=O)N2CCCCCC2)c1 | -11.5% (inactive)
COCCOc1nc(-c2ccc(Cl)c(Cl)c2)n(-c2ccc(NC(=O)CCl)cc2)n1 | 4.48% (inactive)
CCN1CCC[C@H]1CNC(=O)c1cc(S(N)(=O)=O)ccc1OC | -27.1% (inactive)
CC(=O)N(C)C1(c2ccccc2)CCN(CCC[C@]2(c3ccc(Cl)c(Cl)c3)CCCN(C(=O)c3ccccc3)C2)CC1 | 94.4% (inactive)
CS(=O)(=O)N(Cc1ccco1)CC(O)Cn1c2ccccc2c2ccccc21 (centres undefined) | -0.732% (inactive)
COc1ccc(C2CC(c3ccccc3)=NN2c2ccc(S(N)(=O)=O)cc2)cc1 (centres undefined) | -11.8% (inactive)
COc1cc2c(cc1OC)CN(CCc1ccc(NC(=O)c3cc(OC)c(OC)cc3NC(=O)c3cnc4ccccc4c3)cc1)CC2 | 15% (inactive)
CCN(CC)CCNC(=O)c1ccc(N)cc1 | 52.2% (inactive)
O=C(O)c1ccccc1C(=O)Nc1ccc(-c2ccccc2)cc1 | -28.5% (inactive)
COc1cc(N2CCC(N3CCN(C)CC3)CC2)ccc1Nc1ncc(Cl)c(Nc2ccccc2S(=O)(=O)C(C)C)n1 | -0.0248% (inactive)
CNC1CCC(N(Cc2cccc(-c3ccncc3)c2)C(=O)c2sc3c(F)ccc(F)c3c2Cl)CC1 (centres undefined) | 92.4% (inactive)
NC(=O)c1cccc(-c2cc(Nc3ccc(OC(F)(F)F)cc3)ncn2)c1 | -16.3% (inactive)
CN[C@@H](C)C(=O)N[C@H]1CN(C(=O)CC(C)C)CC[C@H]2CC[C@@H](C(=O)NC(c3ccccc3)c3ccccc3)N2C1=O | 15.8% (inactive)
COc1ccccc1N1CCN(CCCNc2cc(=O)n(C)c(=O)n2C)CC1 | 19.1% (inactive)
